# Measurements published in PubChem BioAssay (NCI).
# This is part of a sample that, as a whole, favours compounds with a hit. Of some 79,000 tested, about 15% had one in any assay. Unmarked numbers belong to inactive results. The source made the active and inactive calls. No stated cut-off is given here; in the data, active means growth inhibition above about 70%; inactive means the rest.
# Assay: NCI Yeast Anticancer Drug Screen. Data for the mec2-1 strain (AID 157)
# Settings: S. cerevisiae mec2-1 strain, at 50.0 µM, stronger effect = higher value
# Procedure, shortened: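 Mutant yeast (mec2-1) grown with compound; growth inhibition relative to vehicle control reported.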
row,SMILES,growth inhibition
1,N#CNC(=Nc1ccccc1)[N](C#N)[Sn]([c]1ccccc1)([c]1ccccc1)[c]1ccccc1,98.3% (active)
2,Cc1cc(Br)cc(C)c1NC(=O)C(=O)CC(=O)c1sc(-n2nc(-c3ccccc3)cc2-c2ccccc2)nc1C,1.75%
3,COc1ccccc1C1c2cc3c(cc2OC(O)(CO)C1C(=O)O)OCO3 (stereo not given) (tested in a mixture with another compound),-22.7%
4,N/C(=N\OC(=O)Nc1ccc(CSc2ccc(Cl)cc2)o1)c1ccccn1,-22.8%
5,COc1cc2c(c(O)c1OC)C(=O)[C@@H]1CCC(=O)N1C2c1ccccc1 (stereo not given in full),2.7%
6,CC(C)OC(=O)N1CCCC1,13.8%
7,COC1=CC(=O)c2ccccc2C1(CCC=C(C)C)C1=NC(C)(C)CO1 (stereo not given),-11.6%
8,CC(C#N)(CCl)OS(=O)(=O)CCCl (stereo not given),21.4%
9,COc1ccc(C(C)Nc2cc(OC)c(OC)c(OC)c2)cc1 (stereo not given),-14.1%
10,c1cc2c3c(c1)ccc1ccc4cccc(c4c13)O2,-2.4%
11,CCCCCCCN1C=CCC(S(=O)(=O)N2CCOCC2)=C1,-7.75%
12,O=c1c2cc([N+](=O)[O-])ccc2sc2ccsc12,2.55%
13,COc1cc([C@@H]2c3cc4c(cc3[C@](C)(O)[C@H]3COC(=O)[C@H]23)OCO4)cc(OC)c1OC,10.4%
14,CC(C)(/C=N\O)NO,-20.4%
15,CN(C)c1nc(OC2C(C3COC(C)(C)O3)OC3OC(C)(C)OC32)nc(N(C)C)n1 (stereo not given),-9.65%
16,CSc1c(S(C)=O)[nH]c2cc(Br)cc(Br)c12 (stereo not given),89.3% (active)
17,Cc1ccc2cccc(CCOC(=O)c3ccc([N+](=O)[O-])cc3)c2c1,-19.1%
18,CCOc1ccc(N=Cc2cc(Br)ccc2O)cc1,0.6%
19,CCOC(=O)C1(c2ccccc2)CCNC(=O)CC1 (stereo not given),8.2%
20,CN(C)Cc1cc(N=Nc2ccccc2Cl)cc(CN(C)C)c1O,-19.1%

row,SMILES,growth inhibition
1,CN(/N=C\c1ccc2ccccc2c1)C1=NCCCCN1,-5.45%
2,Cc1cccc(-c2c3ccccc3cc3ccccc23)c1,14.2%
3,CCOC(=O)C1=C(Nc2ccc(Cl)cc2Cl)OC/C1=N\NS(=O)(=O)c1ccc(C)cc1,9.25%
4,COc1cc2c(C)cc(=O)oc2c(OCC(O)CN2CCCC2)c1OC (stereo not given),14%
5,CCOC(=O)C(C(=O)OCC)C(C(=O)OCC)(C(=O)OCC)C(C(=O)OCC)C(=O)OCC,-9.15%
6,Nc1ccnc2n[nH]nc12,-2%
7,CC1(N)CCC(C(C)(C)N)CC1 (stereo not given),-8.75%
8,CC1=C(CCC(C)CO)OC2CC3C4CC=C5CC(O)CCC5(C)C4CCC3(C)C12 (stereo not given),-0.65%
9,C/C(CC(=O)Nc1ccccn1)=N\c1ccccn1,-16.5%
10,O=C(/C=C/c1ccc2c(c1)OCO2)NCc1ccco1,8.7%
11,O=c1[nH]c(=S)[nH]c2[nH]ccc12,-13.9%
12,Cc1cnc2c(C)ccc([N+](=O)[O-])c2c1NCCCN(C)C,13.8%
13,CCCC1(CCC)NC(=O)N(CC(N)=O)C1=O,0.1%
14,COC(=O)c1nn(-c2ccccc2)c2nc3ccccc3c-2c1C(=O)OC,17%
15,O=C1OCc2cccc3c2-c2c1cccc2C(=O)OC3,-5.7%
16,CC(C)/C=C1\CCC(CN2CCCC2)C1=O (stereo not given),34.6%
17,NCCn1ccnc1,1.7%
18,S=C1SCN(c2ccc3c(c2)OCO3)CN1c1ccc2c(c1)OCO2,-33.9%
19,O=C(/C=C/c1ccccc1)Nc1ccc([N+](=O)[O-])cc1Cl,10.7%
20,CCC(=O)OCCCCCCOC(=O)CC,6%
